Max response and outcome data for 14 molecules are collected here from PubChem BioAssay (NCATS).

Structures are written as SMILES. Inconclusive results are not listed. The source made the active and inactive calls. Calls come from the whole dose curve; as a rule, active = well fitted inhibition curve with a large enough effect; inconclusive = small, poorly fitted or top-dose-only effect; inactive = flat fitted curve, though single readings scatter.
Note: nearly all actives have a fitted effect of over 60% in size.

The first assay relates to NIH3T3. Description: Cytotoxic Profiling of Annotated Libraries Using Quantitative High-Throughput Screening (AID 1296008). For Max response: % is set by controls: 0 for no effect and ±100 for the full control effect. The note with it: Five cell lines viability, CellTiter-Glo ATP luminescence, 48-72 h; max response: active compounds read low. In short, it runs like this: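 Cells exposed to compounds for 48 or 72 hr at 37 degrees Celsius. Viability read as ATP-coupled luminescence with CellTiter-Glo after 10 min at room temperature.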
On the technique in general: In ATP-based viability assays light output follows the ATP content of the culture.
In the case of `C=C1C(=O)OC2CC3(C)C(O)C(=O)C=C(C)C3CC12` (centres undefined), the max response was -22.8% (inactive).

Consider `CC(=O)O[C@H]1CC2C(COC(=O)CC(C)C)=CO[C@@H](OC(=O)CC(C)C)C2[C@]12CO2` (some centres undefined), for which the molecule was classed as inactive.

Consider `O=S(=O)(c1ccc(Cl)cc1)N1CCN(c2ccnc3cc(Cl)ccc23)CC1`, for which the max response is 3.17% (inactive).

Take `C/C=C\NC(=O)C1NC(=O)C(CC(N)=O)NC(=O)C(NC(=O)C(=O)C(C)CC)Cc2ccc(O)c(c2)-c2cccc3c2NC(=O)C3(O)C1O` (centres undefined): the max response is -19% (inactive).

Another assay has as its system HACAT. In words: qHTS assay to identify novel small-molecules to repurpose for Merkel cell carcinoma treatment (AID 1296009). The note with it: MCC and control cell lines, CellTiter-Glo viability, 72 h; at 44.8 µM (top of the series) unless noted. An outline of the steps:
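Cells were incubated with compound for 72 hr at 37 degree celsius before CellTiter-Glo addition. Luminescence was normalized with no-cell wells as full cytotoxicity and DMSO as baseline.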
(In general: qHTS replaces the single test concentration by a dilution series.)
As to `Cc1cc(C)nc(SCC(=O)Nc2ncc(Cc3cccc4ccccc34)s2)n1`, the molecule was classed as inactive.

In the case of `CC(C)(O)C(=O)N1CCN(c2ccc(C(F)(F)F)c(C3=C(c4c[nH]c5ccccc45)C(=O)NC3=O)c2)CC1`, the outcome was inactive.

On to `C#CCOc1ccc2c(c1)c(-c1ccc(C(C)C)cc1)nc(=O)n2C(C)C`, for which the result was inactive.

In the case of `C=C1CC[C@@H]2[C@](C)(CO)[C@H](O)CC[C@@]2(C)[C@@H]1/C=C/C1=CCOC1=O`, the molecule was called inactive.

On to `C/C=C/C=C/c1cc2c(C=O)c(O)c(CC=C(C)C)cc2o1`, for which the outcome was inactive.

`COc1cc2ncc(-c3ccccc3)nc2cc1OC`: the call was inactive.

For the molecule `COc1cc(CCc2ccc(OCC=C(C)C)cc2)cc(OC)c1OC`, the molecule was classed as inactive.

Take `COC(=O)c1sccc1S(=O)(=O)Nc1ccc(Nc2ccccc2)cc1OC`: the molecule was called inactive.

Regarding `N#Cc1ccc(-c2ccc(S(=O)(=O)Nc3cccc(N)n3)cc2)cc1`, the molecule was classed as inactive.

Regarding `CC(=O)OC[C@]12[C@H](OC(C)=O)C(=O)[C@@H]3[C@@H](O)[C@@]14O[C@@]3(C)COC(=O)c1cccnc1[C@@H](C)[C@H](C)C(=O)O[C@@H]([C@H](O)[C@@H]2OC(C)=O)[C@]4(C)O`, the outcome was “inactive [at 17.4 µM]”.
